Bioassay records (PubChem)
ALOX12 inhib – qHTS Assay for Inhibitors of 12-hLO (12-human lipoxygenase); purified 12-hLO, xylenol orange hydroperoxide absorbance; 0.12% of 150,000 active; Polyunsaturated fatty acid lipoxygenase ALOX12 (Homo sapiens), P18054; Potency, µM (titrated, usually from 57.1 µM), most hits filed as inhibitors; active = well fitted inhibition curve with a large enough effect; inconclusive = small, poorly fitted or top-dose-only effect; note: nearly all actives have a fitted effect of over 55% in size
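Purified human 12hLO (150 nM), preincubated 15 min with compound, then 40 uM arachidonic acid for 30 min, room temperature, Hepes pH 7.0 with 0.01% Triton X-100. Hydroperoxide detected by ferrous iron/xylenol orange; 573/405 nm absorbance ratio gives reaction progress.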
HPGD inh – qHTS Assay for Inhibitors of HPGD (15-Hydroxyprostaglandin Dehydrogenase) | AID 894, 2007 | 4.3% of 150,000 active | purified HPGD, NADH fluorescence kinetic, PGE2 substrate | Potency, µM, actives largely listed as inhibitors
Target sequence (P15428 whole entry, looked up): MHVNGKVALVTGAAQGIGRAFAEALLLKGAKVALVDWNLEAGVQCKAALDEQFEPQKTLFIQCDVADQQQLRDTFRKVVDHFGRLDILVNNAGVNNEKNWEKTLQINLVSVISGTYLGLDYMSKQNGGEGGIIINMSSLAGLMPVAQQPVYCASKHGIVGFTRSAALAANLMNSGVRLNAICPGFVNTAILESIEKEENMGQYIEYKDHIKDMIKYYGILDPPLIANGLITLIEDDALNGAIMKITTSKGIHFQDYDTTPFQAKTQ
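20 nM HPGD preincubated 15 min at room temperature with compound in 50 mM Tris-HCl pH 8, 0.01% Tween 20. Started with 1 mM NAD+ and 30 uM prostaglandin E2; NADH fluorescence (360/450 nm) read 5 times over 30-s intervals, last minus first.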
PNC inhibitor – High Content Assay for Compounds that inhibit the Assembly of the Perinucleolar Compartment; PC3M PTB-GFP, PNC prevalence imaging, 16 h; stronger effect = lower value; activity change (PNC), negative = inhibition, % at 10 µM; 3.1% of 140,000 active;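 active = readout at or below -70, meaning at least 70% loss of cells showing the perinucleolar compartment, a nuclear body marking cancer cells; inconclusive = readout between -30 and a set limit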
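PC3M cells stably expressing PTB-GFP, 750–1000 cells/well, treated 16 h at 37 °C with compound (23 nl of library stock), in duplicate. After paraformaldehyde fixation and Hoechst stain, imaged at 20x; PNC prevalence scored by image analysis.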
ALDH1A1 inh – qHTS Assay for Inhibitors of Aldehyde Dehydrogenase 1 (ALDH1A1) | Purified ALDH1A1, NADH fluorescence, propionaldehyde substrate | Potency, µM (highest dose often 75.3 µM), actives largely listed as inhibitors | 7.3% of 220,000 active | AID 1030, 2008
Lamin A splicing – qHTS Assay for Modulators of Lamin A Splicing; HeLa LMNA splicing GFP/RFP minigene ratio, 48 h; 0.01% of 200,000 active; Potency, µM (titrated, usually from 46.1 µM), usual class: inhibitors; active = well fitted inhibition curve with a large enough effect in the signal ratio, with a control signal flat, not every such curve was filed as active; inconclusive = small, poorly fitted or top-dose-only effect, or effect the other way, or a change in a side signal; the % refers to the signal ratio
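S3 HeLa cells stably expressing lamin A-EGFP splicing minigene plus DsRed2, 600 cells/well, 48 h compound exposure at 37C. Laser-scanning cytometry; analysed as GFP (500-530 nm)/RFP (575-640 nm) total intensity ratio; 0.5% DMSO vehicle.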
Large screens that a line does not name were inactive. A selection: hits, their analogues and other compounds. The true share with any hit is near 10%. Unless noted, calls come from the whole dose curve; as a rule, active = well fitted inhibition curve with a large enough effect (not every such curve was filed as active); inconclusive = small, poorly fitted or top-dose-only effect, or another doubt; inactive = no such curve, though single readings can be large or run the other way.

Clc1ccc2c(NCc3ccccn3)ncnc2c1	HPGD inh inconclusive, ALDH1A1 inh 3.5µM
O=C(Nc1ccsc1C(=O)N1CCCC1)c1ccccc1	none (no result: ALOX12 inhib, HPGD inh, PNC inhibitor)
O=S(=O)(c1ccccc1)c1cccc(S(=O)(=O)N2CCCCC2)c1	ALDH1A1 inh 2.2µM, Lamin A splicing inconclusive
CCNc1ncc2nc(-c3cccc(C#N)c3)c(=O)n(CCC#N)c2n1	ALDH1A1 inh inconclusive (no result: PNC inhibitor)
CCOC(=O)N1N=C(CC)CC1(O)C(F)(F)F (configuration not stated)	PNC inhibitor -85.9
COc1ccc2c(c1)c(C(=O)N1CCN(C)CC1)c(C)n2-c1ccccc1	HPGD inh inconclusive, ALDH1A1 inh 14µM
Cc1ccc(CNC(=O)C2CCN(S(=O)(=O)c3cc(-c4noc(C)n4)ccc3C)CC2)cc1	none (no result: ALOX12 inhib, HPGD inh, PNC inhibitor, ALDH1A1 inh)
CNc1ccc(C2(O)C(=O)c3ccccc3C2=O)cc1	PNC inhibitor inconclusive
C[C@@H](CN1CCC(Cc2ccccc2)CC1)[C@H](O)c1ccc(O)cc1	none (no result: HPGD inh, PNC inhibitor, ALDH1A1 inh, Lamin A splicing)
CCc1ccc2[nH]c(=O)c(CN(Cc3ccc(F)cc3)C(c3nnnn3CCN3CCOCC3)C(C)C)cc2c1 (configuration not stated)	PNC inhibitor -81, ALDH1A1 inh inconclusive
CCOC(=O)Cn1c(=O)n(C2CCCCC2)c2nc(-c3ccc(C(C)C)cc3)nc(C(N)=O)c21	none (no result: ALOX12 inhib, HPGD inh, PNC inhibitor, ALDH1A1 inh)
O=C(CSc1nnc(SCc2ccccc2)s1)N/N=C/C=C\c1ccco1	HPGD inh 16µM, ALDH1A1 inh 18µM
O=C(CCCCCN1C(=O)c2ccccc2C1=O)NC1CCCC1	HPGD inh 4.47µM, ALDH1A1 inh inconclusive
Cc1noc(C)c1-c1ccc2ncnc(N(C)Cc3ccco3)c2c1	HPGD inh 13µM, Lamin A splicing inconclusive (no result: PNC inhibitor)
O=C(c1ccco1)N1CCN(S(=O)(=O)c2cccs2)CC1	none
Cc1cccc(C(=O)c2cnc3ccccc3c2-c2ccccc2)c1	HPGD inh inconclusive, ALDH1A1 inh 12.6µM
CCCn1c(C)nc2c(N3CCOCC3)nc(C)nc21	none (no result: PNC inhibitor, Lamin A splicing)
CNC(=O)/C(C#N)=C/c1ccc(-c2ccc(OC)cc2[N+](=O)[O-])o1	HPGD inh 7.1µM
Cc1ccc(C(=O)OCC2OC3OC(C)(C)OC3C2O)cc1 (configuration not stated)	HPGD inh 4µM
C[N@+]1(CCC(=O)c2ccccc2)CC[C@H]2CC[C@H](C2)C1	none (no result: PNC inhibitor, Lamin A splicing)
COCCn1c(C)cc(O)c(C(c2ccc(Cl)cc2)N2CCN(c3ccccc3)CC2)c1=O (configuration not stated)	none (no result: ALOX12 inhib, HPGD inh, PNC inhibitor, ALDH1A1 inh)
S=P(c1ccc(N2CCOCC2)cc1N1CCOCC1)(N1CCOCC1)N1CCOCC1	HPGD inh 25.1µM, PNC inhibitor inconclusive, ALDH1A1 inh 28.2µM
C=CCn1c(N2CCCC2)nc2c1c(=O)[nH]c(=O)n2C	none
CC[N+](CC)(CCO)CCCN1C(=O)C2CC=C(Cl)CC2C1=O (configuration not stated)	PNC inhibitor -81
CCc1cccc(C)c1NC(=O)CCn1c(=O)c2cccn2c2ccccc21	none (no result: ALOX12 inhib, HPGD inh, PNC inhibitor, ALDH1A1 inh)
CC[C@]12CCCN3CCc4c(n(c5ccccc45)C(=O)C1)[C@H]32	none (no result: PNC inhibitor, Lamin A splicing)
Cc1cc(C2(c3cc(C)c(O)cc3C)OS(=O)(=O)c3ccccc32)c(C)cc1O	ALDH1A1 inh 28.2µM (no result: PNC inhibitor, Lamin A splicing)
CC(NC(=O)C1CCN(S(=O)(=O)c2cc([N+](=O)[O-])ccc2Cl)CC1)c1ccccc1 (configuration not stated)	ALDH1A1 inh inconclusive
CCOC(=O)C1CCN(C(=O)COc2ccc(Cl)cc2C)CC1	PNC inhibitor -87, ALDH1A1 inh inconclusive
Cc1ccc(-c2nnc(Nc3ccc(Br)cc3)c3ccccc23)cc1S(=O)(=O)N1CCOCC1	none (no result: ALOX12 inhib, HPGD inh, PNC inhibitor, ALDH1A1 inh)
COc1cccc([C@@H]2Oc3ccc(OC)cc3C(=O)[C@H]2O)c1	Lamin A splicing inconclusive
CCCS(=O)(=O)NCCc1csc2nc(-c3ccc(OC)cc3)nn12	none (no result: ALOX12 inhib, HPGD inh, PNC inhibitor, ALDH1A1 inh)
COCCn1c(=NC(=O)CSCC(=O)Nc2cc(C)on2)sc2cc(C(=O)OC)ccc21	PNC inhibitor -113.4, ALDH1A1 inh inconclusive
CCC(C)NC(=O)c1cc2n(n1)CCCN(Cc1ccc(C)cc1)C2=O (configuration not stated)	none (no result: ALOX12 inhib, HPGD inh, PNC inhibitor, ALDH1A1 inh)
NNC(=O)c1sccc1OCc1cccc(C(F)(F)F)c1	ALDH1A1 inh inconclusive (no result: ALOX12 inhib, HPGD inh, PNC inhibitor)
N#Cc1ccc(CN2CC[C@@]3(CCCN(C(=O)c4cnccn4)C3)C2)cc1	none (no result: PNC inhibitor, Lamin A splicing)
Cc1ccc(C)c(NS(=O)(=O)c2cc(C(N)=O)ccc2C)c1	PNC inhibitor -81
